Experimental findings from PubChem BioAssay (NCI) are described below.

SMILES strings stand for the structures. The panel holds about 83,000 compounds, 20% with a hit somewhere; the sample as a whole holds those more often.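 Single-dose data. Exposure time 48 hours. Values below 10 considered active.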 Unmarked numbers belong to inactive results. Active and inactive are the calls of the source.

Test systems include SR leukemia; RPMI-8226 leukemia; OVCAR-8 ovarian; OVCAR-5 ovarian; OVCAR-4 ovarian; SK-OV-3 ovarian; IGROV1 ovarian; OVCAR-3 ovarian; HS 578T breast; NCI/ADR-RES ovarian; T-47D breast; MDA-MB-435 melanoma; SW-620 colon; MCF7 breast; HCT-116 colon; HCC-2998 colon; KM12 colon; BT-549 breast.
Holding throughout (experiment): NCI-60 one-dose screen, 48 h (100 = growth as untreated, 0 = no growth, -100 = all killed)
Holding throughout (settings): 10 µM unless noted

As for `Oc1ccccc1/C=N/Nc1ccc2ccccc2n1`, the growth in the assay with SR leukemia is 8.32% (active); in the assay with RPMI-8226 leukemia, 35.2%; in the assay with OVCAR-8 ovarian it was 33.2%; in the assay with OVCAR-5 ovarian, 81%; with OVCAR-4 ovarian it was -0.697% (active); in the assay with SK-OV-3 ovarian, 43%. In addition, the growth with IGROV1 ovarian was 28.1%; in the assay with OVCAR-3 ovarian it was 8.79% (active); in the assay on HS 578T breast it was 79.3%; in the assay with NCI/ADR-RES ovarian, 22.9%; in the assay on T-47D breast, 21.8%; in the assay with MDA-MB-435 melanoma it was 65.2%. For the same compound, the growth in the assay on SW-620 colon is 34%; in the assay with MCF7 breast, -18% (active); in the assay on HCT-116 colon it was 22.3%; in the assay on HCC-2998 colon, 68.6%; in the assay on KM12 colon, 46.3%.

Take `O=C(CN1CCN(c2cc3c(cc2F)c(=O)c(C(=O)O)cn3C2CC2)CC1)Nc1nc(-c2ccc(Cl)cc2)cs1`: the growth in the assay with SR leukemia was 29.3%; with RPMI-8226 leukemia, 1.14% (active); in the assay on OVCAR-8 ovarian, 13.2%; in the assay on OVCAR-5 ovarian it was 51.7%; in the assay with OVCAR-4 ovarian, 67.7%; in the assay with SK-OV-3 ovarian, 21.1%. The growth with IGROV1 ovarian is 38.6%; with OVCAR-3 ovarian it was 14.2%; in the assay with HS 578T breast, 32.2%; with NCI/ADR-RES ovarian, 56.9%; with T-47D breast it was 40.2%; in the assay with BT-549 breast it was 26.3%. In addition, the growth in the assay on SW-620 colon is 26.2%; in the assay on MCF7 breast it was 23.5%; in the assay on HCT-116 colon, 13.7%; in the assay on HCC-2998 colon, 29.8%; with KM12 colon, 21.8%.

Turning to `O=C(COc1cccc(/C=C2/Oc3ccccc3C2=O)c1)Nc1nccs1`, the growth in the assay with SR leukemia is -53.8% (active); in the assay on RPMI-8226 leukemia, -53.2% (active); in the assay on OVCAR-8 ovarian, 61.8%; in the assay on OVCAR-5 ovarian, 86.6%; in the assay with OVCAR-4 ovarian, 87.5%; with SK-OV-3 ovarian, 266%. The growth is -35% (active) with IGROV1 ovarian; 220% in the assay on OVCAR-3 ovarian; 88.6% with HS 578T breast; 83.3% with NCI/ADR-RES ovarian; 166% in the assay on T-47D breast; 87.9% with BT-549 breast. The growth with SW-620 colon was 97.2%; in the assay on MCF7 breast, 54.4%; with HCT-116 colon, 73.9%; in the assay with HCC-2998 colon, 105%; in the assay with KM12 colon, 4.37% (active).

As to `Cc1ccc(C2CC3c4ccccc4C2C2CCCCN32)cc1` (stereo not drawn), the growth in the assay on SR leukemia is 106%; in the assay on RPMI-8226 leukemia it was 60.1%; in the assay on OVCAR-8 ovarian, 109%; in the assay with OVCAR-5 ovarian it was 96.2%; in the assay on OVCAR-4 ovarian, 82.6%; in the assay on SK-OV-3 ovarian it was 91.7%. In addition, the growth is 67.7% in the assay on OVCAR-3 ovarian; 93.3% with HS 578T breast; 94.1% in the assay on NCI/ADR-RES ovarian; 83.6% in the assay with T-47D breast; 57.4% in the assay with BT-549 breast; 97.8% with MDA-MB-435 melanoma. In addition, the growth in the assay with SW-620 colon was 106%; in the assay with MCF7 breast, 95.7%; in the assay with HCT-116 colon, 95.1%; with HCC-2998 colon, 93.1%.

For `CCCCN(CC)CCCCCCCCCCN1CCCc2cc(OC)ccc21`, the growth with SR leukemia was -31.7% (active); in the assay with RPMI-8226 leukemia it was -18.4% (active); with OVCAR-8 ovarian, 87.5%; in the assay on OVCAR-5 ovarian, 78.8%; in the assay with OVCAR-4 ovarian, 101%; in the assay with SK-OV-3 ovarian it was 88.9%. In addition, the growth was 13.6% in the assay with OVCAR-3 ovarian; 25.9% in the assay with NCI/ADR-RES ovarian; 93.6% in the assay with T-47D breast; 89.3% in the assay on BT-549 breast; 14.5% in the assay with MDA-MB-435 melanoma; 22.7% with SW-620 colon. Also, the growth was 99% with MCF7 breast, 69.7% with HCT-116 colon, -26% (active) in the assay on HCC-2998 colon and -1.91% (active) with KM12 colon.

On to `CCN(CC)c1ccc(CNc2cc(C)nc3ccc(OC)cc23)cc1`, for which the growth in the assay with SR leukemia was -22.2% (active); in the assay with RPMI-8226 leukemia it was -33.7% (active); in the assay on OVCAR-8 ovarian, 81.4%; in the assay with OVCAR-5 ovarian, 96.3%; in the assay on OVCAR-4 ovarian, 71.9%; in the assay on SK-OV-3 ovarian, 84.7%. The growth in the assay with OVCAR-3 ovarian was 51.6%; in the assay on NCI/ADR-RES ovarian, 33.9%; in the assay with T-47D breast, 80%; in the assay on BT-549 breast it was 79.6%; in the assay with MDA-MB-435 melanoma it was -16.5% (active); with SW-620 colon, -74.6% (active). Further, the growth with MCF7 breast was 76.7%; with HCT-116 colon it was 54.8%; in the assay with HCC-2998 colon, -92.6% (active); with KM12 colon it was 28.4%.

On to `CCCCCCCCCCCCNC(=O)[C@H]1CSC(c2ccc(OC)c(F)c2)N1` (stereo partly drawn), for which the growth was -50.9% (active) with SR leukemia; -53.3% (active) in the assay on RPMI-8226 leukemia; -51.1% (active) in the assay on OVCAR-8 ovarian; -98.6% (active) in the assay on OVCAR-5 ovarian; -96.6% (active) in the assay with OVCAR-4 ovarian; -76% (active) with IGROV1 ovarian. The growth with OVCAR-3 ovarian is -91.9% (active); in the assay on HS 578T breast it was -49.6% (active); in the assay on NCI/ADR-RES ovarian it was -60.4% (active); with T-47D breast it was -68.9% (active); with BT-549 breast, -84.3% (active); in the assay with MDA-MB-435 melanoma it was -92% (active). Also, the growth is -70.4% (active) in the assay on SW-620 colon; -68.1% (active) with MCF7 breast; -88.7% (active) in the assay on HCT-116 colon; -83.6% (active) with HCC-2998 colon; -84.6% (active) in the assay on KM12 colon.

Take `CC(C)n1cc2c(N)ncnc2n1`: the growth in the assay on SR leukemia was 97.5%; with RPMI-8226 leukemia, 107%; in the assay with OVCAR-8 ovarian, 108%; with OVCAR-5 ovarian, 109%; in the assay with OVCAR-4 ovarian, 95.5%; in the assay on SK-OV-3 ovarian it was 106%. The growth was 107% in the assay with IGROV1 ovarian; 104% with OVCAR-3 ovarian; 105% with HS 578T breast; 107% with NCI/ADR-RES ovarian; 93.9% with T-47D breast; 110% in the assay with SW-620 colon. The results for the growth in the assay with HCT-116 colon, in the assay on HCC-2998 colon and in the assay with KM12 colon were 102%, 122% and 111%, respectively.

As for `Nc1ccc2c(c1)C(=O)NC2=O`, the growth with SR leukemia is 40.7%; in the assay with RPMI-8226 leukemia it was 84.1%; in the assay on OVCAR-8 ovarian, 106%; with OVCAR-5 ovarian, 92.8%; in the assay on OVCAR-4 ovarian, 82.8%; in the assay with SK-OV-3 ovarian it was 100%. In addition, the growth in the assay on IGROV1 ovarian is 113%; in the assay with OVCAR-3 ovarian it was 105%; in the assay with HS 578T breast, 93.5%; with NCI/ADR-RES ovarian, 95.2%; in the assay with T-47D breast, 93.5%; with MDA-MB-435 melanoma, 92.2%. The growth in the assay on SW-620 colon was 94.8%; with MCF7 breast it was 96.5%; with HCT-116 colon, 97.8%; in the assay with HCC-2998 colon, 95.2%; with KM12 colon it was 98.8%.
